MgrA DNA FP = alters Staphylococcus aureus MgrA binding to DNA; fluorescence polarization; inhibition, % (concentration not given with the values); actives 0.13% (n = 84,000); in the data active = inhibition above about 30%, passing the limit was not always enough;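 also: 0% = protein plus DNA without compound and 100% = DNA alone without protein; higher means less MgrA bound to DNA so lower polarization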
Starred values were filed as active, the others as inactive. The sample as a whole holds a higher share of hits than the screen did.

For O=C1NC(=S)N(c2ccc(Br)cc2)C(=O)/C1=C\c1ccc(-c2ccccc2C(=O)O)o1 the results were MgrA DNA FP 16.
Screening CC12CCC3C4CCCC=C4CCC3C1CCC2=O (configuration not stated) returned MgrA DNA FP -2.
`O=C(c1ccccc1)c1cn(Cc2ccc(F)cc2)c2ccccc12` gave MgrA DNA FP 0.
`O=[N+]([O-])c1ccc(N2CCCC2)c2nonc12` gave MgrA DNA FP 52*.
Screening CCc1ccc(N2C(=O)/C(=C/c3ccc(OCC(=O)O)c(Br)c3)C(=O)NC2=S)cc1 returned MgrA DNA FP 20.
`OCCN=Cc1c[nH]c2ccccc12` gave MgrA DNA FP -6.
Screening CCOC(=O)C1CCN(/C=C2/C(=O)NC(=O)N(Cc3ccco3)C2=O)CC1 returned MgrA DNA FP 29*.
Screening COc1ccc(-n2c(C)cc(/C=C3/C(=O)NC(=O)N(Cc4ccco4)C3=O)c2C)cc1 returned MgrA DNA FP 7.
Screening Cc1nc(-c2ccccn2)nc(NCCc2ccccc2)c1Cl returned MgrA DNA FP 1.
COc1ccc(Br)cc1/C=C/[N+](=O)[O-] was read as MgrA DNA FP 9.
